Sampled rows, rich in hits. Any-hit rate of the full collection: about 10%.
HEK293 tox = Cytotoxic Profiling in HEK 293 Cell Line of Diverse Libraries Using Quantitative High-Throughput Screening; HEK 293 viability, ATP luminescence (CellTiter-Glo), 48-72 h; Potency, µM (top dose mostly 115 µM), inactives show top-dose activity change, negative = cytotoxicity, most hits filed as inhibitors; 6.6% of 94,000 active; AID 1345083, 2018; note: nearly all actives have a fitted effect of over 60% in size
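ATP-coupled CellTiter-Glo luminescence served as viability read-out, recorded 10 min after reagent addition at room temperature. HEK 293 cells, 250 cells/well, had been incubated with pintool-transferred compound for 48 or 72 hr at 37 degree Celsius.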
3T3 cytotox = Cytotoxic Profiling in NIH 3T3 Cell Line of Diverse Libraries Using Quantitative High-Throughput Screening | NIH 3T3 viability, CellTiter-Glo ATP luminescence, 48-72 h | Potency, µM (series often up to 96.7 µM), inactives show at the highest dose activity change, negative = cytotoxicity, most hits filed as inhibitors | 4.3% of 94,000 active; note: nearly all actives have a fitted effect of over 55% in size
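Mouse fibroblast NIH 3T3 cells, 400 per well, received compound via pintool and were incubated for 48 or 72 hr prior to CellTiter-Glo ATP luminescence measurement.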
hNpr1 antagonist = Natriuretic polypeptide receptor (hNpr1) antagonism - Primary qHTS | HEK293 hNpr1 GloSensor cGMP, ANP-stimulated luminescence | Potency, µM (top dose mostly 46.3 µM), for inactives: at the highest dose activity change, negative = inhibition, actives largely listed as inhibitors | AID 1347048, 2019 | 1.6% of 76,000 active | Atrial natriuretic peptide receptor 1 (Homo sapiens), P16066; calls by dose curve; note: nearly all actives have a fitted effect of over 60% in size
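HEK293 cells stably expressing human Npr1 and cGMP GloSensor pGS-40F, loaded 2 h with 2% GloSensor reagent, given compound 30 min at room temperature. Luminescence read before and 20 min after 0.1 nM hNppA.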
GPT2 inhibitor = Primary qHTS assay for inhibitors of Glutamate pyruvate transaminase 2 (GPT2). Alanine aminotransferase 2 (Homo sapiens), Q8TD30. Recombinant GPT2, coupled pyruvate oxidase/HRP Amplex Red fluorescence. Potency, µM (series often up to 57.7 µM), for the others: at the highest dose activity change, negative = inhibition, most hits filed as inhibitors. 0.25% of 100,000 active. AID 1671188, 2021; note: nearly all actives have a fitted effect of over 60% in size
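Fluorescence of coupled pyruvate oxidase/HRP/Amplex Red system (50uM Amplex, 30 min, dark) reports pyruvate formed by GPT2. Enzyme reaction: 10ng/uL GPT2, 2mM L-alanine, 250uM a-KG, 30 min room temperature, pH 7.5; 50uM AOA control.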
FLuc inh = Firefly luciferase inhibition profiling of diverse chemical library using quantitative high-throughput screening; AID 1347043, 2019; 2.5% of 76,000 active; Potency, µM (series often up to 115 µM), hits mostly inhibitors; purified P. pyralis luciferase, luminescence, biochemical; Luciferin 4-monooxygenase (Photinus pyralis), P08659; note: nearly all actives have a fitted effect of over 65% in size
Target sequence (P08659 whole entry, looked up): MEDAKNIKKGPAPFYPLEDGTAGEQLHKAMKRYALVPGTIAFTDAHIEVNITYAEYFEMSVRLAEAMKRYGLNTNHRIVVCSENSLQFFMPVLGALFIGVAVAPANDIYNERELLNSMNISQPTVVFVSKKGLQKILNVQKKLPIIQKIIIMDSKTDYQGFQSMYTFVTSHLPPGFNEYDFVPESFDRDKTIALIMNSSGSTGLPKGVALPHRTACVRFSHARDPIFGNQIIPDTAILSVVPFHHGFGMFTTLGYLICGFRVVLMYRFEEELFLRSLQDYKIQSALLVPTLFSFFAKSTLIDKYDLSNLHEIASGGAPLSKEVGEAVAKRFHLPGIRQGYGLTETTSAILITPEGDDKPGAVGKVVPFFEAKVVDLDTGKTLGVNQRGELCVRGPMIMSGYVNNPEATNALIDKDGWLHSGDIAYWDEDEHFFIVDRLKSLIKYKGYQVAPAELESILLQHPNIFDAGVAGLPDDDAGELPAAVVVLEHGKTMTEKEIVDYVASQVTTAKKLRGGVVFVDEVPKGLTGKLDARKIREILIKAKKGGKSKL
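Luminescence read by CCD imaging after purified firefly luciferase (10nM final) was added to substrate buffer holding 10uM D-luciferin and 10uM ATP, pH 7.5, pre-dosed with compound.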
An asterisk follows results filed as active; i = inactive; ? = inconclusive; / = no result shown; [ ] = another dose, or the depositor's remark. Unless noted, calls come from the whole dose curve; as a rule, active = well fitted curve in the direction sought with a large enough effect; inconclusive = small, poorly fitted or top-dose-only effect, or another doubt; inactive = no such curve, though single readings can be large; an effect the other way counts as inactive or inconclusive. % is set by controls: 0 for no effect and ±100 for the full control effect; potency is the fitted concentration of half-maximal effect.

SMILES	HEK293 tox	3T3 cytotox	hNpr1 antagonist	GPT2 inhibitor	FLuc inh
COCCNC(=O)Cc1c[nH]c2ncc(-c3ccc(OC)cc3)cc12	?	22.4µM*	-4.0%[70.6 µM]	?	?
COc1ccccc1CNC(=O)C1CCN(C(=O)c2nnn3c2COC(c2ccc(C)cc2)C3)CC1 (centres undefined)	-18.4%	-17.5%	-2.4%	i	17.8µM*
S=C(Nc1cccc2ccccc12)N[C@H]1CO[C@H]2[C@@H]1OC[C@H]2OCc1ccccc1	63.1µM*	?	?	2.1%[88.5 µM]	i
CNCCNC(=O)C1CCN(c2nc(-c3ccccc3)nc3c2CCC3)CC1	?	?	1.5%	-8.9%[11.5 µM]	i
CC(=O)Oc1c(-c2ccc(NC(=O)C3CC3)cc2)c(-c2ccc3c(c2)OCO3)nn1-c1cccc(C)c1	?	?	-5.4%	14.1µM*	i
Cc1ccc(S(=O)(=O)N2CCC(OC3CCN(Cc4ccccc4)CC3)CC2)cc1C	?	35.5µM*	-22.0%	i	i
Cn1ncc2c(C(=O)NCCc3ccc(Cl)cc3)cc(-c3cccnc3)nc21	31.6µM*	?	/	i	/
CN(C)c1ccc(NC(=S)N[C@H]2CO[C@H]3[C@@H]2OC[C@H]3OC(=O)Nc2cccc3ccccc23)cc1	-26.9%	?	-3.3%	8.91µM*	31.6µM*
CCCC1=Nc2cc(C(=O)NCCc3ccc(OC)c(OC)c3)ccc2Sc2ccc(C)cc21	?	?	-11.5%	i	i
O=C(NCc1cccc(F)c1)C1CCCCN1Cc1ccc(-c2cccs2)cc1 (centres undefined)	20µM*	28.2µM*	/	-3.8%	/
COCCn1c(=O)c2c(n1Cc1ccccc1)CN(Cc1cncc(OC)c1)CC2	i	?	-0.6%[70.6 µM]	-5.6%[88.5 µM]	i
O=C(c1ccc2nc(-c3ccnc(Cl)c3)oc2c1)N1CCOCC1	?	?	/	-12.4%[88.5 µM]	/
CCNC(=O)OC1CCN(C(=O)c2ncoc2-c2ccccc2)CC(=O)N(C)c2ccccc21 (centres undefined)	1.6%	?	/	/	/
CCCNC(=O)c1cccc2c1CCN2S(=O)(=O)c1ccc(OC)cc1	?	-21.5%	?	?	i
O=C(O)c1ccc(-c2cccc(C(F)(F)F)c2)cc1	-14.9%[172 µM]	-11.5%[138 µM]	/	-8.4%[88.5 µM]	/
CC(=O)Nc1ccc(-c2ccc(=O)n3c2[C@@H]2C[C@@H](CN(C(=O)COc4ccccc4)C2)C3)cc1	39.8µM*	-3.5%	5.0%	-21.5%	i
COc1ccc(-c2ccc3ncn(C)c(=O)c3n2)cc1OC	?	35.5µM*	-0.4%[70.6 µM]	-5.0%[88.5 µM]	i
O=C1CN(Cc2ccc(-c3cc(F)cc(F)c3)cc2)CCN1c1nccc(Cl)n1	44.7µM*	?	-22.5%	-4.4%	i
COCc1cc(=O)n(CC(=O)Nc2ccc(OC)c(OC)c2)c(N2CCOCC2)n1	-0.7%	1.8%	-8.3%	3.1%	i
Fc1ccc(CNC2(Cc3cc(-c4ccccc4)on3)COC2)cc1	89.1µM*	-13.7%[174 µM]	?	-9.1%[88.5 µM]	i
CC(C)c1noc(-c2cccn3c(CNC(=O)c4cc5ccccc5[nH]4)nnc23)n1	?	?	-0.5%	4.0%	?
CN(C)CCCOCC1(C)COc2ccc(C(=O)Nc3ccc(F)c(Cl)c3)cc2N1 (centres undefined)	63.1µM*	39.8µM*	-13.0%[70.6 µM]	-14.5%[88.5 µM]	i
COc1ccc(NC(=O)Cn2c(-c3ccccc3)nc(C)c(CCO)c2=O)cc1OC	?	?	-4.0%	i	i
CSc1cccc(NC(=O)Cn2c(-c3ccc(F)cc3)nc(C)c(CCO)c2=O)c1	31.6µM*	?	-17.2%	i	i
CNC(=O)N1CCC(Cc2noc(C3CCOCC3)n2)C1 (centres undefined)	-23.4%	-1.3%	-6.0%	i	i
SMILES	HEK293 tox	3T3 cytotox	hNpr1 antagonist	GPT2 inhibitor	FLuc inh
CC(C)CC(=O)N1CCCC(Cc2nncn2C(C)C)C1 (centres undefined)	?	-28.2%	-13.1%	-0.6%	i
Cc1ccc(C)c(NC(=O)[C@H]2CCC[C@H]2NC(=O)c2cnc(C)cn2)c1	4.3%	-7.5%	-0.2%	i	i
O=c1c2c(CO)c(-c3ccccc3)nn2ccn1Cc1cccc(C(F)(F)F)c1	?	?	?	-8.9%	i
COc1ccc(-c2cc(N3CCCC(NC(=O)c4ccccc4)C3)n[nH]2)cc1 (centres undefined)	?	?	-16.0%	-24.1%	22.4µM*
O=C(NCc1nnc2ccc(-c3ccccc3)nn12)c1ccc[nH]1	-9.1%	-17.2%	5.6%	i	i
CCOC(=O)[C@@H]1CN(C(=O)NC2CCCC2)[C@H]2c3ccc(OC)cc3O[C@@H]12	50.1µM*	?	/	/	/
O=C(NCc1ccccc1Cl)c1ccc2nnc(C3CCCC3)n2c1	?	35.5µM*	/	i	/
O=C(NCCC1CCN(C(=O)Nc2cc(F)ccc2F)CC1)c1cnccn1	1.6%	-5.2%	0.7%	-4.9%	i
O=C(NC1C[C@H]2CC[C@@H](C1)N2C(=O)Cc1cccc(F)c1)c1ccncc1 (some centres undefined)	-19.9%	-23.2%	6.3%	-18.4%	i
COCCO[C@H]1C(=O)N(C2CCNCC2)[C@H]1c1ccncc1	-6.7%	-7.7%	0.8%	i	i
O=C1CC2(CCN(Cc3ccc(F)cc3)CC2)Oc2ccccc21	50.1µM*	?	-1.4%[70.6 µM]	2.1%[88.5 µM]	i
CCc1cccc(NC(=O)Cn2c(-c3cccc(Cl)c3)nc(C)c(CCO)c2=O)c1	39.8µM*	?	-5.3%	i	i
COc1nccnc1NC1CCN(C(=O)COc2ccc(C)cc2)CC1	3.7%	-6.2%	4.5%	i	i
CN(C)Cc1nnc(C2CC(NC(=O)c3ccc4c(c3)CCO4)C2)n1C (centres undefined)	-13.9%	1.0%	-1.3%	4.9%	i
COc1ccc(CN2CCCC3(Cc4ccccc4CNC3=O)C2)c(OC)n1 (centres undefined)	?	?	/	-4.4%	/
Cc1nn(-c2ccc(C(F)(F)F)cc2)c(C)c1[C@@H]1C=C[C@@H](NC(=O)Nc2cccc(C#N)c2)C1	?	25.1µM*	?	-11.6%	7.08µM*
CC#CC(=O)Nc1ccc2ncnc(Nc3cccc(Br)c3)c2c1	/	/	/	-6.1%	/
